Measured values as given in PubChem BioAssay (NCATS).
Records with an inconclusive call do not appear. Calls of active or inactive are those of the source. Calls come from the whole dose curve; as a rule, active = well fitted curve in the direction sought with a large enough effect; inconclusive = small, poorly fitted or top-dose-only effect, or another doubt; inactive = no such curve, though single readings can be large; an effect the other way counts as inactive or inconclusive.

Key:
[1] = qHTS of pediatric cancer cell lines to identify multiple opportunities for drug repurposing: Confirmatory screen for NB1643 cells (AID 1347109); note: nearly all actives have a fitted effect of over 45% in size; note: potency is the fitted concentration of half-maximal effect
Method in brief: (§1)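 Cells (500-1,000/well) rested 5 h, then received compounds for 48 h; metabolically active cells were measured by CellTiter-Glo luminescence. Final concentrations spanned up to 46 µM (MIPE, 11-point) or 0.59 nM-46 µM (NPC, 8-point) in primary screens, 11-point in follow-ups.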

[2] = qHTS of pediatric cancer cell lines to identify multiple opportunities for drug repurposing: Confirmatory screen for SK-N-MC cells (AID 1347111);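 note: cells exposed to compound for 48 h before the readout; nearly all actives have a fitted effect of over 70% in size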; note: potency is the fitted concentration of half-maximal effect
Method in brief: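 Seed 500-1,000 cells/well; rest 5 h at 37 degrees C. Pin-transfer compounds, 11-point titration. Incubate 48 h. Add CellTiter-Glo, 15 min RT, read luminescence.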

[3] = qHTS of pediatric cancer cell lines to identify multiple opportunities for drug repurposing: Confirmatory screen for LAN-5 cells (AID 1347113); note: nearly all actives have a fitted effect of over 65% in size; note: potency is the fitted concentration of half-maximal effect
Method in brief: as §1

[4] = qHTS of pediatric cancer cell lines to identify multiple opportunities for drug repurposing: Confirmatory screen for NB-EBc1 cells (AID 1347115);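 note: cells exposed to compound for 48 h before the viability read; nearly all actives have a fitted effect of over 45% in size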; note: potency is the fitted concentration of half-maximal effect
Method in brief: as §1

[5] = qHTS of pediatric cancer cell lines to identify multiple opportunities for drug repurposing: Confirmatory screen for TC32 cells (AID 1347118);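 note: cells exposed to compound for 48 h before the read; nearly all actives have a fitted effect of over 65% in size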; note: potency is the fitted concentration of half-maximal effect
Method in brief: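 qHTS, TC32, 48 h drug treatment, CellTiter-Glo luminescence as a proxy for metabolically active cells; primary top concentration 46 µM (MIPE 11-pt, NPC 8-pt); confirmatory 11-pt.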

[6] = qHTS of pediatric cancer cell lines to identify multiple opportunities for drug repurposing: Confirmatory screen for MG 63 (6-TG R) cells (AID 1347119); note: nearly all actives have a fitted effect of over 55% in size
Method in brief: as §1

[7] = qHTS of pediatric cancer cell lines to identify multiple opportunities for drug repurposing: Confirmatory screen for control Hh wild type fibroblast cells (AID 1347121); note: nearly all actives have a fitted effect of over 70% in size; note: potency is the fitted concentration of half-maximal effect
Method in brief: as §1

[8] = qHTS of pediatric cancer cell lines to identify multiple opportunities for drug repurposing: Confirmatory screen for Rh41 cells (AID 1347123);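 note: 48 h compound exposure; nearly all actives have a fitted effect of over 60% in size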; note: potency is the fitted concentration of half-maximal effect
Method in brief: as §1

[9] = qHTS of pediatric cancer cell lines to identify multiple opportunities for drug repurposing: Confirmatory screen for Rh18 cells (AID 1347125); note: nearly all actives have a fitted effect of over 55% in size; note: potency is the fitted concentration of half-maximal effect
Method in brief: as §1

[10] = qHTS of pediatric cancer cell lines to identify multiple opportunities for drug repurposing: Confirmatory screen for SK-N-SH cells (AID 1347129);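 note: cells exposed to compound for 48 h before viability read; nearly all actives have a fitted effect of over 60% in size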; note: potency is the fitted concentration of half-maximal effect
Method in brief: as §1

[11] = qHTS of pediatric cancer cell lines to identify multiple opportunities for drug repurposing: Confirmatory screen for A673 cells (AID 1347110);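 note: cells exposed to compound for 48 h before the viability read; nearly all actives have a fitted effect of over 65% in size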; note: potency is the fitted concentration of half-maximal effect
Method in brief: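 Cells plated at 500-1,000/well were treated five hours later with multi-point dilutions up to 46 µM final. After two days, CellTiter-Glo was added and luminescence read.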

[12] = qHTS of pediatric cancer cell lines to identify multiple opportunities for drug repurposing: Confirmatory screen for BT-37 cells (AID 1347117); note: nearly all actives have a fitted effect of over 55% in size; note: potency is the fitted concentration of half-maximal effect
Method in brief: as §1

[13] = qHTS of pediatric cancer cell lines to identify multiple opportunities for drug repurposing: Confirmatory screen for U-2 OS cells (AID 1347122); note: nearly all actives have a fitted effect of over 65% in size; note: potency is the fitted concentration of half-maximal effect
Method in brief: as §1

[14] = qHTS of pediatric cancer cell lines to identify multiple opportunities for drug repurposing: Confirmatory screen for RD cells (AID 1347124); note: potency is the fitted concentration of half-maximal effect
Method in brief: as §1

[15] = qHTS of pediatric cancer cell lines to identify multiple opportunities for drug repurposing: Confirmatory screen for OHS-50 cells (AID 1347128);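 note: compound exposure lasted 48 h at 37 degrees C; nearly all actives have a fitted effect of over 55% in size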; note: potency is the fitted concentration of half-maximal effect
Method in brief: as §1

[16] = qHTS of pediatric cancer cell lines to identify multiple opportunities for drug repurposing: Confirmatory screen for BT-12 cells (AID 1347112)
Method in brief: as §1

[17] = qHTS of pediatric cancer cell lines to identify multiple opportunities for drug repurposing: Confirmatory screen for DAOY cells (AID 1347114); note: nearly all actives have a fitted effect of over 65% in size
Method in brief: (§2)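 Viability measured as metabolically active cells via CellTiter-Glo luminescence following 48 hours of compound exposure, 11-point dilutions in confirmatory testing. 500-1,000 cells/well plated 5 hours before dosing; controls were DMSO and 2.3 µM bortezomib.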

[18] = qHTS of pediatric cancer cell lines to identify multiple opportunities for drug repurposing: Confirmatory screen for Rh30 cells (AID 1347126); note: nearly all actives have a fitted effect of over 55% in size; note: potency is the fitted concentration of half-maximal effect
Method in brief: as §1

[19] = qHTS of pediatric cancer cell lines to identify multiple opportunities for drug repurposing: Confirmatory screen for SJ-GBM2 cells (AID 1347116); note: nearly all actives have a fitted effect of over 60% in size
Method in brief: as §2

[20] = qHTS of pediatric cancer cell lines to identify multiple opportunities for drug repurposing: Confirmatory screen for Saos-2 cells (AID 1347127); note: nearly all actives have a fitted effect of over 60% in size; note: potency is the fitted concentration of half-maximal effect
Method in brief: as §1

Measured: Potency

O=C(CC12CC3CC(CC(C3)C1)C2)Nc1cccc2nc(NCCNCCO)ccc12
inactive: [1] | [3] | [4] | [6] | [7] | [9] | [10]
active: [2] 23.3 µM | [5] 18.5 µM | [8] 13.1 µM

CCC[C@H](Nc1nc(-c2ccc(NC(=O)NCC)c(OC)c2)ncc1C)c1cccnc1
inactive: [7] | [9] | [10]
active: [1] 0.165 µM | [11] 0.233 µM | [3] 0.414 µM | [4] 0.329 µM | [12] 0.329 µM | [5] 0.117 µM | [13] 0.233 µM | [14] 0.147 µM | [15] 0.329 µM

CC1CNc2c(cccc2S(=O)(=O)N[C@@H](CCCN=C(N)N)C(=O)N2CC[C@@H](C)C[C@@H]2C(=O)O)C1 (some centres undefined)
active: [2] 20.8 µM | [18] 20.8 µM
inactive: [11] | [16] | [17] | [4] | [12] | [7] | [13] | [8] | [9] | [15] | [10]

OCCn1cc(-c2ccc3c(c2)CCC3=NO)c(-c2ccncc2)n1
active: [14] 8.51 µM
inactive: [1] | [16] | [4] | [12] | [5] | [7] | [9] | [15] | [10]

CO[C@H]1/C=C\O[C@@]2(C)Oc3c(C)c(O)c4c(O)c(c5c(nc6cc(C)ccn65)c4c3C2=O)NC(=O)C(C)=CC=C[C@H](C)[C@H](O)[C@@H](C)[C@@H](O)[C@@H](C)[C@H](OC(C)=O)[C@H]1C
inactive: [1] | [11] | [16] | [3] | [4] | [19] | [12] | [6] | [7] | [13] | [14] | [9] | [18] | [10]

O=C1Nc2ccc(I)cc2C1=Cc1cc(Br)c(O)c(Br)c1
active: [11] 11.7 µM | [18] 1.17 µM
inactive: [2] | [16] | [4] | [19] | [12] | [8] | [14] | [9] | [20] | [10]

C[C@@]1(C(=O)Nc2ccc(F)nc2)CCCN1c1nc(Nc2cc(C3CC3)[nH]n2)c2cccn2n1
active: [1] 0.293 µM | [11] 0.465 µM | [3] 0.147 µM | [4] 1.47 µM | [12] 2.93 µM | [5] 0.233 µM | [7] 14.7 µM | [13] 1.65 µM | [8] 0.208 µM | [9] 7.37 µM | [20] 1.85 µM | [15] 5.22 µM | [10] 1.66 µM
